Most compounds without a hit are left out; they make up all but 2.4% or so of the library.
C8 TRAIL sens = sensitizes caspase-8 expressing cells to TRAIL; inhibition (viability loss, TRAIL sensitization), % at 10 µM; NB7+C8 cells + TRAIL, ATPlite viability luminescence; AID 624354; 360,000 compounds, 1% hits;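 active = compounds causing at least 50% loss of cell viability in the single-dose screen, relative to plate controls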
STAT1 blocker = STAT1 signaling inhibition | NIH 3T3 STAT1-luciferase reporter, IFN-gamma, luminescence | inhibition, % at 5.5 µM | 200,000 compounds, 0.35% hits;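 active = inhibition above a set limit, the mean inhibition across all tested compounds plus 3 SD, cut at about 34% in these data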
HSP90 inh = HSP90 refolding inhibition in rabbit reticulocyte lysate. luciferase refolding luminescence, 3 h. inhibition, % at 5.6 µM. 290,000 compounds, 0.91% hits. AID 1789;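 active = inhibition above the screen-wide mean plus 3 SD, computed separately per campaign, cut at about 16% in these data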;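 also: inhibitors lower the luminescence because luciferase stays unfolded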
PPC-1+TRAIL kill = PPC-1 cancer cell killing with TRAIL present | PPC-1 cells + TRAIL, ATPLite viability luminescence | cell killing (% activity), % at 4 µM or 5 µM | 220,000 compounds, 0.41% hits | AID 1443;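 active = cell killing above 50% in the first pass at 4 µM, then a duplicate retest at 5 µM averaging 50% or more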
HSF1 inhib = HSF1 inhibition; 300,000 compounds, 0.77% hits; activity change, negative = inhibition, % at 7.5 µM (by protocol); NIH3T3-HGL HSE-luciferase, MG132-induced, luminescence 8 h; stronger effect = lower value;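 active = more than half of replicate wells show activity change below -50%, luminescence cut by over half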;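 also: luciferase reports HSF-1 transcriptional activity via heat shock element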
STAT3 blocker = reduces IL-6 driven STAT3 reporter signal | 190,000 compounds, 0.89% hits | U3A cells, IL-6 STAT3-luciferase reporter, luminescence; host cell line lacks STAT1 | inhibition, % at 5.5 µM;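 active = inhibition above the mean inhibition across all screened compounds plus 3 SD, cut at about 44% in these data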
A number is an active result; n = inactive; x = not tested or not shown.

SMILES	C8 TRAIL sens	STAT1 blocker	HSP90 inh	PPC-1+TRAIL kill	HSF1 inhib	STAT3 blocker
O=C(CN1CCN(Cc2ccccc2)CC1)N/N=C\C=C/c1ccco1	n	n	n	n	-69	n
O=C(NCCS(=O)(=O)NCCc1ccccc1)c1ccc2c(c1)OCO2	n	x	x	x	n	x
O=C1OC(/C(=C\Nc2cc(Cl)ccc2O)[N+](=O)[O-])c2ccccc21 (centres undefined)	n	n	38.2	n	n	n
CC(C)N1CCCC(C)(C(=O)Nc2nc3ccccc3n2C)C1 (centres undefined)	n	x	x	x	x	x
Cc1cc(C)nc(NC(N)=NCCc2c[nH]c3ccccc23)n1	n	37	n	n	n	46
COc1ccc(NC(=O)c2cc(CN3C(=O)c4ccccc4C3=O)ccc2OC)cn1	n	n	n	n	-67	n
Cc1ccc(C=Nc2ccc(N(C)C)cc2)o1	n	n	n	n	n	n
O=[N+]([O-])c1cc(/C=N/Nc2nc3ccccc3[nH]2)c(O)cc1O	x	n	n	53	n	n
COc1cccc2sc3ccc(C#CC4(O)CCCCC4)cc3c(=O)c12	54	x	n	x	n	x
O=C1OC(/C(=C\Nc2ccc(F)cc2F)[N+](=O)[O-])c2ccccc21 (centres undefined)	n	n	n	n	n	n
Cc1cccc(C(=O)Nc2ccc(NC(=O)c3cccc(C)c3)cc2)c1	n	x	x	x	x	x
COC1C=CC=C(C)C(=O)NC2=CC(=O)C(N)=C(CC(C)CC(OC)C(O)C(C)C=C(C)C1OC(N)=O)C2=O (centres undefined)	n	x	x	x	69	x
COC(=O)c1cc(=O)nc(NN=Cc2ccc(C)cc2)s1	n	x	x	x	x	x
CC(C)C[C@H](NC(=O)c1nc[nH]c1C(=O)N[C@@H](CCCCNC(=O)OC(C)(C)C)C(=O)OC(C)(C)C)C(=O)OC(C)(C)C	51.3	x	x	n	n	x
O=C(Oc1c(CN2CCOCC2)cc(Cl)c2cccnc12)c1ccccc1Br	55	x	n	n	n	x
CCOc1ccc(NCC(=O)N/N=C/C=C/c2ccccc2)cc1	n	n	n	n	n	n
CC(C)Sc1cc(Cl)nc(NC(=O)Nc2ccccc2)n1	91	x	n	x	n	x
CCCCNC(=S)N/N=C/c1cccc(OCC)c1O	n	x	n	n	n	x
CC1=CN2C(=N)/C(=C/c3ccco3)C(=O)N=C2S1	57.8	n	n	n	n	n
Cc1ccc2nc(SCC(=O)N3CCOCC3)[nH]c2c1	n	n	n	n	n	n
COc1cc(C(=O)Nc2ccccn2)cc(OC)c1OC	n	n	n	n	n	n
Cc1ccc2nc3ccc(N4CCCC4)nn3c(=O)c2c1	n	n	n	n	n	n
COc1cc(/C=C/C(=O)c2ccc3c(c2)OCCO3)cc(OC)c1OC	n	x	n	x	n	x
O=C(NCCCO)c1nc2ccccc2s1	n	n	n	n	n	n
CN(C)c1ccc(-c2ccnc3c2CC(C)(C(=O)NCC2CCOCC2)O3)cc1 (centres undefined)	n	x	x	x	x	x
SMILES	C8 TRAIL sens	STAT1 blocker	HSP90 inh	PPC-1+TRAIL kill	HSF1 inhib	STAT3 blocker
CCOC(=O)c1sc(NC(=O)Nc2cccc(Cl)c2)cc1C	55	n	n	n	n	n
CC(=O)Nc1ccc(NC2=Nc3ccccc3N3C2=Nc2c(c(C)nn2-c2ccccc2)C3c2ccccc2)cc1 (centres undefined)	72	n	n	n	n	n
CC(C)(C)C(=O)/C=C/c1ccc(Oc2ccccc2)cc1	n	x	n	n	-58.9	x
CCC(=O)N1N=C(c2cccs2)CC1c1ccc(C)cc1 (centres undefined)	n	x	n	x	n	x
CN(C)c1ccc(/C=N/NC(=O)C2COc3ccccc3O2)o1 (centres undefined)	n	n	n	n	-78.0	n
CC1=C(C(=O)N2CCOCC2)CC(CC(=O)NCCN2CCOCC2)C(=O)N1Cc1ccccc1 (centres undefined)	n	x	x	x	x	x
CCc1nc2c(OCC=C(C)C)cccn2c1N(C)C(=O)c1ccc(OC)cc1	n	x	x	x	x	x
CN1CCN([C@H]2CS(=O)(=O)N[C@@H]2COCc2ccccc2)CC1	n	x	x	x	x	x
Cc1ccc(-c2nc3sc(C(N)=O)c(N)c3c3c2CCCC3)cc1	n	n	n	54.6	n	n
CC(Sc1nnnn1C)C(=O)Nc1ccc(Oc2ccccc2)cc1 (centres undefined)	n	n	n	n	-68	n
Cc1csc(=O)n1CC(=O)OCC(=O)Nc1ccc(F)c(F)c1F	n	x	x	x	x	x
C[C@H]1CN([C@@H](C)CO)S(=O)(=O)c2ccc(Br)cc2O[C@H]1CN(C)C(=O)c1cccnc1	n	x	x	x	x	x
N/C(=N\OC(=O)Cc1cccc2ccccc12)c1ccccn1	n	n	n	n	n	n
COc1ccccc1Cc1c(-c2cccc(Br)c2)nc2ccc(Cl)cn12	n	x	x	x	x	x
CN(Cc1cnc2nc(N)nc(N)c2n1)c1ccc(C(=O)NC(CCC(=O)O)C(=O)O)c2ccccc12 (centres undefined)	83	x	x	x	x	x
CCN=C1NN=C(c2ccc(C)cc2)CS1	n	n	n	n	n	65.8
COc1cccc(C(C(=O)NC2CCCC2)N2CCN(c3cc(C)nc4ccccc34)CC2)c1OC (centres undefined)	n	x	x	x	x	x
O=C(Nc1ccc2c(c1)CCC2)c1ccc(F)cc1	51.8	n	n	n	n	n
CS(=O)(=O)c1ncc(Cl)c(C(=O)Nc2ccc3ccccc3c2)n1	n	n	n	n	-93	n
Nc1ccccc1C(=O)NN=Cc1cccnc1	60.0	x	x	x	x	x
COc1ccc(CN2CCC(C)(Oc3ccc(C(C)=O)cc3)C2)c2ccccc12 (centres undefined)	n	x	x	x	x	x
O=C(Nc1cccc(Cl)c1)c1ccc2sc([C@H]3C[C@H](O)[C@@H](CO)O3)nc2c1	n	x	x	x	x	x
N#CC1(c2ccc(NC(=O)c3ccccc3)cc2)CCCC1	54	n	n	n	n	n
COc1ccc(NC(=O)Nc2ccccc2C(N)=O)cc1	n	n	n	n	n	n
CN(C(=O)c1ccco1)c1nc2c(s1)CCCC2	59	n	n	n	n	n
COc1ccc(C(C)(NC(C)=O)c2nc(-c3ccc(F)c(Cl)c3)cs2)cc1 (centres undefined)	n	x	x	x	x	x
CCOC(=O)c1c2c(n(-c3ccc(OC)cc3)c1C)C(=O)C(=O)c1ccccc1-2	95.5	x	x	x	x	x
COc1ccc(Nc2nc(Nc3ccc(OC)cc3)nc(-n3[nH]c(=O)c(C)c3C)n2)cc1	n	n	n	n	-62.5	n
O=C(Nc1ccccc1)C(c1ccccc1)c1ccccc1	n	x	n	x	n	x
